# High-throughput results from PubChem.
# TGFb SMAD3 inh: qHTS for Inhibitors of TGF-b. HepG2 CAGA-GFP TGF-b/SMAD3 reporter, GFP fluorescence, 18 h; TGF-beta stimulated, 500 pg/mL final. AID 588855, 2011. Potency, µM (series often up to 46.1 µM), hits mostly inhibitors. actives 1.2% (n = 410,000); also: nearly all actives have a fitted effect of over 65% in size
#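 HEPG2 CAGA-GFP cells (1000/well, DMEM with 1% FBS) were pre-incubated 2 h at 37 degrees C, given compound by pin tool, then stimulated with TGF-beta at 500 pg/mL final for 18 h before per-cell GFP fluorescence imaging.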
# DT40 TDP1 no CPT: qHTS for Inhibitors of human tyrosyl-DNA phosphodiesterase 1 (TDP1): qHTS in cells in absence of CPT; DT40 Tdp1-/- hTDP1 cells, no CPT, ATP luminescence, 48 h; Potency, µM (highest dose often 46.2 µM), actives largely listed as inhibitors; actives 15% (n = 420,000); also: nearly all actives have a fitted effect of over 55% in size
#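 Luminescent ATP content (CellTiter-Glo) served as the growth readout. Knockout chicken DT40 cells expressing human TDP1 were exposed to compounds without camptothecin for a minimum 48 hr at 37 °C.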
# HT1080-NT tox: qHTS for induction of synthetic lethality in tumor cells producing 2HG: qHTS for the HT-1080-NT fibrosarcoma cell line; Potency, µM (highest dose often 46.1 µM), hits mostly cytotoxic; HT-1080-NT fibrosarcoma viability, CellTiter-Glo ATP luminescence, 48 h; AID 686970, 2013; actives 1.6% (n = 360,000);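 also: NT is the 2HG producing partner of a matched IDH1 knockdown line; nearly all actives have a fitted effect of over 55% in size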
#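 Viability of the 2HG-overproducing fibrosarcoma line after 48 hours of compound exposure at 37 degrees C was determined by luminescence with CellTiter-Glo, and concentration-effect curves were then fitted and categorized.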
# HT1080 IDH1KD tx: qHTS for induction of synthetic lethality in tumor cells producing 2HG: qHTS for the HT-1080-IDH1KD cell line | HT-1080 IDH1 knockdown viability, ATP luminescence, 48 h | Potency, µM (series often up to 46.1 µM), actives largely listed as cytotoxic | actives 2% (n = 360,000) | AID 686971, 2013
#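 % activity derives from luminescence (CellTiter-Glo), normalised to DMSO and no-cell wells. HT-1080-IDH1KD cells, 750/well, had 48 h compound exposure at 37 °C.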
# HepG2 viability: qHTS for Inhibitors of TGF-b: Cytotox Counterscreen; actives 0.76% (n = 410,000); HepG2 CAGA-GFP viability, ATP luminescence, 18 h; Potency, µM (series often up to 46.1 µM), hits mostly cytotoxic; AID 588856, 2011
#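 CellTiter-Glo luminescence gave cytotoxicity after 18 hours at 37 degrees C. The cells were HepG2 CAGA-GFP in 1% FBS DMEM, stimulated with 500 pg/mL TGF-beta after compound addition. %Activity was normalised to no-cell wells (complete cell-killing) and DMSO (no toxicity), and curves were fitted and classified.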
# TDP1 cell CPT: qHTS for Inhibitors of human tyrosyl-DNA phosphodiesterase 1 (TDP1): qHTS in cells in presence of CPT; Potency, µM (doses to about 46.2 µM), usual class: inhibitors; actives 12% (n = 420,000); chicken DT40 Tdp1-/-;hTDP1 cells + 20 nM CPT, ATP luminescence, 48 h; AID 686979, 2013; also: nearly all actives have a fitted effect of over 55% in size
#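 Cell growth measured by CellTiter-Glo luminescence after a minimum 48 h, 37 C compound exposure with 20 nM CPT in Tdp1-knockout DT40 cells stably expressing hTDP1, seeded 400/well; qHTS titration format.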
# Numbers stand for hits; n = inactive; u = inconclusive; x = not tested or not shown. Hits are enriched below; roughly 17% of the tested compounds scored in any of these assays. Calls follow the shape of the dose curve; as a rule, active = well fitted curve in the direction sought with a large enough effect; inconclusive = small, poorly fitted or top-dose-only effect, or another doubt; inactive = no such curve, though single readings can be large; an effect the other way counts as inactive or inconclusive.
SMILES,TGFb SMAD3 inh,DT40 TDP1 no CPT,HT1080-NT tox,HT1080 IDH1KD tx,HepG2 viability,TDP1 cell CPT
COc1ccc([N+](=O)[O-])cc1NC(=O)C(C)N(C)Cc1cccc(OC)c1OC (stereo unspecified),n,16µM,n,n,n,21µM
O=C(NCCCO)c1ccc(CSc2nc3ccccc3[nH]2)cc1,n,18µM,n,n,n,u
Cc1cccc(C(=O)NNC2=C(C(=O)C(F)(F)F)CCC2)c1O,u,13µM,21µM,21µM,n,6.5µM
Cc1cccc(-c2cc3nc4c(c(N5CCCC(O)C5)n3n2)CCC4)c1 (stereo unspecified),u,25.9µM,u,u,n,u
CCCCn1nnnc1C(c1cc2ccccc2o1)N1CCN(CC(=O)NC(C)C)CC1 (stereo unspecified),x,u,n,n,x,n
Cn1cnnc1SC(C(=O)Nc1cccc(C(F)(F)F)c1)c1ccccc1 (stereo unspecified),n,n,n,n,n,n
O=C(CN1C(=O)NC2(CCCC2)C1=O)NCCc1ccccc1,n,n,n,n,n,n
CSc1ccccc1NC(=O)CN(C)CC(=O)Nc1cc(C)ccc1C,n,21µM,n,n,n,n
CN(C)c1ccc(CNC(=O)C2CCN(S(=O)(=O)c3cn(C)cn3)CC2)cc1,n,n,x,x,n,n
COc1ccc(-c2nc3ccccc3n3c(-c4cccc(C)c4)c4c(=O)n(C)c(=O)n(C)c4c23)cc1,n,n,x,x,n,18µM
CC(C)CNC(=O)CSc1nc2scc(-c3ccccc3)c2c(=O)[nH]1,u,n,n,n,n,n
Cc1ccc(NC(=O)C2CCCN(S(=O)(=O)c3c(C)noc3C)C2)nc1 (stereo unspecified),n,n,n,n,n,n
CC(C)(C)NS(=O)(=O)c1cc(C(=O)Nc2sccc2C#N)ccc1Cl,u,12µM,u,u,n,16µM
Nc1c(N(C(=O)Nc2ccc(Cl)c(Cl)c2)C2CCCC2)c(=O)[nH]c(=O)n1Cc1ccccc1,n,u,n,n,n,u
CC[C@]12c3[nH]c4ccc(OC)cc4c3CCN1C(=O)C(CC(=O)NC(C)(C)C)C[C@@H]2C(=O)N1CCN(C(=O)c2ccco2)CC1 (stereo partly specified),n,n,n,n,n,n
O=C(c1ccco1)N1CCC2(CC1)CN(c1cccc(-c3ccccc3)c1)C2,x,13µM,x,x,x,23µM
C/C(NCCc1ccc(O)cc1)=C1/CCOC1=O,n,n,n,n,n,n
CC(CCc1ccccc1)NC(=O)COC(=O)C12CC3CC(CC(Br)(C3)C1)C2 (stereo unspecified),n,u,n,n,n,u
Cc1ccc(C(=O)NCCc2ccc(Cl)cc2)cc1-n1c(C)nc2cccnc21,n,23µM,x,x,n,u
Cc1ccc(NC(=O)CSc2nnc(CSc3nc(C)cc(C)n3)n2Cc2ccco2)c(C)c1,n,u,n,n,n,n
COc1ccc(-c2noc(-c3ccc(N4CCCCC4)c([N+](=O)[O-])c3)n2)cc1,n,u,x,x,n,n
COc1cccc(-c2csc(N3CCN(CC(=O)NNC(=O)c4ccc(Cl)cc4)CC3)n2)c1,u,u,u,11µM,n,u
CCOC(=O)C1=C(N)OC(CCl)=C(C#N)C1c1ccsc1 (stereo unspecified),n,2.6µM,n,n,n,2.1µM
O=C(CSc1nc(-c2ccccc2)[nH]c1-c1ccccc1)Nc1ccc2c(c1)OCO2,11µM,15µM,x,x,n,21µM
Cc1c(C(=O)NCc2ccco2)sc(=O)n1Cc1ccc(S(C)(=O)=O)cc1,n,u,n,n,n,u
SMILES,TGFb SMAD3 inh,DT40 TDP1 no CPT,HT1080-NT tox,HT1080 IDH1KD tx,HepG2 viability,TDP1 cell CPT
COc1ccc(C(=O)Nc2ccc(OCc3cc(=O)n4ccccc4n3)cc2)cc1,n,n,x,x,n,n
COc1ccc([C@H]2C[C@H](O)[C@@H](n3cc(-c4ccc(F)cc4)nn3)CN2C(=O)C2CCCCC2)cc1,n,n,n,n,n,n
CCN(CC)S(=O)(=O)c1ccc(Cl)c(NC(=O)CSc2nnc(-c3cccs3)o2)c1,n,u,n,n,n,u
COc1ccc(NC(=O)COC(=O)CNS(=O)(=O)/C=C/c2ccccc2)cc1OC,n,u,n,n,n,n
CN(C)CCN1CCN(C2CN(Cc3cn(Cc4cccc(C(F)(F)F)c4)nn3)S(=O)(=O)C2)CC1 (stereo unspecified),x,n,n,n,x,n
Cc1cccc(C)c1NC(=O)C(NC(=O)CN1C(=O)c2ccccc2C1=O)c1ccccc1 (stereo unspecified),u,n,n,n,n,n
COc1ccc(Br)cc1CNC(=O)c1ccc2c(c1)nc1n2CCCCC1,n,16µM,x,x,n,u
N#CCCn1c(=O)c(-c2ccc(Cl)cc2)nc2cnc(N3CCOCC3)nc21,x,n,x,x,x,n
CC(=O)Nc1ccc(S(=O)(=O)Nc2cc(C)cn(Cc3ccccc3)c2=O)cc1,n,7.3µM,n,n,n,u
NS(=O)(=O)c1ccc(CCNC(c2ccccc2)c2ccccc2)cc1,u,23.1µM,n,n,n,u
COc1ccc(CCNC(=O)CCc2cn(Cc3ccc(F)cc3)c3ccccc23)cc1OC,u,16µM,x,x,n,u
COc1ccc(CN2CCC[C@]3(N[C@H](c4ccc(C(F)(F)F)cc4)[C@@H]4C(=O)N(C)C(=O)[C@@H]43)C2=O)cc1,n,u,n,n,n,23.1µM
N#Cc1ccc(CN2CCC3(CC2)CCN(C(=O)c2ccncc2)CC3)cc1,x,n,x,x,x,n
CC(=O)c1ccc(-c2c(C)cc3oc(=O)cc(-c4ccccc4)c3c2C)cc1,n,23µM,n,n,n,18µM
O=C(CSc1nnnn1-c1ccccc1Cl)Nc1ccc2c(c1)OCCO2,n,20.6µM,n,n,n,16.4µM
